The record followed here is PubChem BioAssay (EPA / NIEHS).

“And” between values parts separate entries of the source, which are not always exact repeats. Identical values can stand only once. Inconclusive results are not listed. The source made the active and inactive calls. Rule for the calls: active = hit-call score of the fitted dose curve at least 0.9, where 1 is the maximum; inconclusive = response in the unintended direction; inactive = score below 0.9.

The nature of experiment [1]: TOX21_p53_BLA_p2_viability: Viability Assessment in the Tox21 HCT-116 p53 Agonism Beta-lactamase Assay, Phase 2 (AID 2283591).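 Note: actives lower the ATP signal meaning cytotoxicity.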 The method in brief:
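Cytotoxicity readout: CellTiter-Glo ATP luminescence, 30 min at room temperature, after the beta-lactamase read. Cells were HCT116 exposed 16 h at 37C to compounds pin-transferred at 217-fold dilution from DMSO stocks.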

Experiment [2] concerns the target Cellular tumor antigen p53 (Homo sapiens) (UniProt P04637). In words: TOX21_p53_BLA_p2_ratio: Tox21 HCT-116 p53 Agonism Beta-lactamase Assay, Ratio, Phase 2 (AID 2283592). The method in brief: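 First, HCT116 reporter cells settle for 5 h at 37C. Next, DMSO compound solutions are pinned in (217-fold dilution) and left 16 h. Finally, CCF4-AM substrate is loaded 2 h at room temperature and the 460/530 nm ratio read.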

The nature of experiment [3]: TOX21_p53_BLA_p3_viability: Viability Assessment in the Tox21 HCT-116 p53 Agonism Beta-lactamase Assay, Phase 3 (AID 2283593).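 Note: cells exposed to compound for 16 h before reading.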 In outline: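 Cellular ATP was quantified by CellTiter-Glo luminescence, read after 30 min at room temperature. Beforehand, HCT116 cells (4000/well) received compound 5 h post-seeding, 217-fold diluted from DMSO, then incubated 16 h at 37C.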

The target in experiment [4] is Cellular tumor antigen p53 (Homo sapiens) (UniProt P04637). Description: TOX21_p53_BLA_p3_ratio: Tox21 HCT-116 p53 Agonism Beta-lactamase Assay, Ratio, Phase 3 (AID 2283596). The method in brief:
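Cells were seeded at 4000/well, rested 5 h at 37C, then dosed with DMSO compound solutions (217-fold dilution) for 16 h. CCF4-AM substrate was loaded for 2 h at room temperature, and the 460/530 nm emission ratio was fitted for gain of signal versus DMSO.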

Experiment [5] is described as follows: TOX21_p53_BLA_p4_viability: Viability Assessment in the Tox21 HCT-116 p53 Agonism Beta-lactamase Assay, Phase 4 (AID 2283597).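 Note: hits lower the luminescence signal meaning cytotoxicity.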 In outline: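 4000 HCT116 cells per well; 5 h attachment; compounds from DMSO, 217-fold dilution; 16 h at 37C. Then CCF4-AM, 2 h RT, followed by CellTiter-Glo, 30 min RT, luminescence. Decrease = cytotoxicity.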
In experiment [6] the target is Cellular tumor antigen p53 (Homo sapiens) (UniProt P04637). In words: TOX21_p53_BLA_p5_ratio: Tox21 HCT-116 p53 Agonism Beta-lactamase Assay, Ratio, Phase 5 (AID 2283599). In outline:
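Beta-lactamase reporter ratio (blue 460 nm over green 530 nm, 405 nm excitation) after 2 h CCF4-AM loading, in HCT-116 cells exposed 16 h at 37 C to compounds pinned at 217-fold dilution. Increases relative to DMSO baseline scored.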

Experiment [7] in a line: TOX21_p53_BLA_p5_viability: Viability Assessment in the Tox21 HCT-116 p53 Agonism Beta-lactamase Assay, Phase 5 (AID 2283600). The method in brief:
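Decreased CellTiter-Glo luminescence denotes lost viability. Exposure: 16 h at 37C, 5% CO2, with compounds from DMSO stocks diluted 217-fold in wells of 4000 cells.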

Experiment [8] has as its target Cellular tumor antigen p53 (Homo sapiens) (UniProt P04637). In words: TOX21_p53_BLA_p4_ratio: Tox21 HCT-116 p53 Agonism Beta-lactamase Assay, Ratio, Phase 4 (AID 2283601). The method in brief:
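Signal is the blue/green (460nm/530nm) ratio of cleaved versus uncleaved CCF4-AM substrate, read after 2 h substrate loading. Cells were HCT116 carrying the p53-responsive beta-lactamase reporter, dosed 16 h at 37C, 5% CO2; CellTiter-Glo measured in parallel.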

Experiment [9] deals with PGR (gene 5241) (UniProt P06401). In words: TOX21_PR_BLA_Followup_Antagonist_ratio: Tox21 HEK293 Progesterone Receptor (PR) Antagonism Beta-lactamase Follow-Up Assay, Ratio (AID 2283934).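 Note: PR-UAS-bla HEK293T cells stimulated with 1 nM R5020 agonist for 16 hr.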 The method in brief:
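Cells are plated, rested 6 hr, then dosed with test compound in DMSO and challenged with 1 nM promegestone. After 16 hr incubation, substrate loading for 2 h at room temperature precedes fluorescence reading; viability is measured in the same wells.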

Experiment [10] is described as follows: TOX21_PR_BLA_Followup_Agonist_viability: Viability Assessment in the Tox21 HEK293 Progesterone Receptor (PR) Agonism Beta-lactamase Follow-Up Assay (AID 2283935).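 Note: signal loss means lower viability so actives are cytotoxic.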 The method in brief: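 Cells were plated in medium with 2% charcoal-stripped FBS and rested 6 hr. Compounds in DMSO were then added for 16 hr at 37C, followed by the FRET substrate step and CellTiter-Glo luminescence after 30 min.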

A short description of experiment [11]: TOX21_PR_BLA_Followup_Antagonist_viability: Viability Assessment in the Tox21 HEK293 Progesterone Receptor (PR) Antagonism Beta-lactamase Follow-Up Assay (AID 2283936).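 Note: cells exposed to compound with R5020 agonist for 16 h; hits lower the luminescence signal meaning cytotoxicity.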 The method in brief: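 PR-UAS-bla HEK293T cells in medium with 2% charcoal-stripped FBS were treated with compounds plus R5020 for 16 hr at 37C. After the beta-lactamase read, CellTiter-Glo was added to the same wells and luminescence read after 30 min at room temperature.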

Experiment [12] has as its target PGR (gene 5241) (UniProt P06401). Description: TOX21_PR_LUC_Followup_Antagonist: Tox21 HEK293 Progesterone Receptor (PR) Antagonism Luciferase Follow-Up Assay (AID 2283938).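 Note: curve fitted upward as signal gain over DMSO baseline despite antagonist label.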 The method in brief:
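HEK293-PR-A-luc cells, 3,000/well, preincubated 5 h at 37C before compound addition in DMSO; 16 h compound exposure at 37C. ONE-Glo luciferase luminescence read after 30 min at room temperature, fitted relative to DMSO baseline.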

Experiment [13] can be described thus: TOX21_PR_LUC_Followup_Antagonist_viability: Viability Assessment in the Tox21 HEK293 Progesterone Receptor (PR) Antagonism Luciferase Follow-Up Assay (AID 2283940). The method in brief:
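HEK293-PR-A-luc, 3,000 cells/well; 5 h at 37C/0% CO2; compound pin transfer; 16 h incubation; CellTiter-Glo ATP luminescence, signal loss = cytotoxicity.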

Cellular tumor antigen p53 (Homo sapiens), sequence (P04637 whole entry, looked up): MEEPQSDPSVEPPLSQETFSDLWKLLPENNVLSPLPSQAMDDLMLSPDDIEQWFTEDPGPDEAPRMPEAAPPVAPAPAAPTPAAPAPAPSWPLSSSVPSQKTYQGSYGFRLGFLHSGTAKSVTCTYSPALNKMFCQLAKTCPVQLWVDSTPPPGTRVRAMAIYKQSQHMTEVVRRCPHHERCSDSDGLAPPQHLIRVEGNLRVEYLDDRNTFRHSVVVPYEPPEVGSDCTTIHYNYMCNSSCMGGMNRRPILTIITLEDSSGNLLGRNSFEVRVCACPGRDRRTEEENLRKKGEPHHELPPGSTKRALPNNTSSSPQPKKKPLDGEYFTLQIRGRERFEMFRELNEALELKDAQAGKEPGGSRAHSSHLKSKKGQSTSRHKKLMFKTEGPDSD
PGR (gene 5241), sequence (P06401 whole entry, looked up): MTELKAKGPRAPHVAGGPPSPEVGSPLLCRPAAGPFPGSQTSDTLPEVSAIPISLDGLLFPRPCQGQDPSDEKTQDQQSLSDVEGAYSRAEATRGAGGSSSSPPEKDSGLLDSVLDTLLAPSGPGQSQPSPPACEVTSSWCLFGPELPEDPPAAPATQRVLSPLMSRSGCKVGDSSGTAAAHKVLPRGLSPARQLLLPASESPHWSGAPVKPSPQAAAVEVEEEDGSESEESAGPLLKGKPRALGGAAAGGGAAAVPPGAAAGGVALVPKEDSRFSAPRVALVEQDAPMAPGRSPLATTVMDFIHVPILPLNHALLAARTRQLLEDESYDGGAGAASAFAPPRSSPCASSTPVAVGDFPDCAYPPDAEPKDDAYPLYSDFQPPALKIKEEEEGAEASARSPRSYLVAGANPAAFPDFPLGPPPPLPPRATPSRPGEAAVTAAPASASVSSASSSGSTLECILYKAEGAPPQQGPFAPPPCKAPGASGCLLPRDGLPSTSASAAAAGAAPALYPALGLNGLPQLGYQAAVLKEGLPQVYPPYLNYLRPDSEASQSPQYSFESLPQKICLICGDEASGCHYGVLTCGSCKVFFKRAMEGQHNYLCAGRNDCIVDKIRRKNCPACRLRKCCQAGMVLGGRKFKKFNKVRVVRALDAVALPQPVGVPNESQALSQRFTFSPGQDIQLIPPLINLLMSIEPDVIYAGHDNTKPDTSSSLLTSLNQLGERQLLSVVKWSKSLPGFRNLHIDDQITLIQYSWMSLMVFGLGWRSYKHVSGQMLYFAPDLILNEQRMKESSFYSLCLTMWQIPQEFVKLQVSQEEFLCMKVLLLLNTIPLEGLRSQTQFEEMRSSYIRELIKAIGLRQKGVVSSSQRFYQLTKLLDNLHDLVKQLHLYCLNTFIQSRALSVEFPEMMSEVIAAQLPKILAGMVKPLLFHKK

Turning to `CCN(CC)CCNC(=O)c1c(C)[nH]c(/C=C2\C(=O)Nc3ccc(F)cc32)c1C`, the molecule was classed as inactive in experiment [1], in [2], in [3], in experiment [4], in [6] and in experiment [7]. Further, the half-maximal activity concentration (AC50) in experiment [5] is 17.7 µM (active); in experiment [8] it was 37.1 µM (active).

With `COc1cc(C)c(/C=C/C(C)=C/C=C/C(C)=C/C(=O)O)c(C)c1C`, the molecule was called inactive in experiment [1], in [3], in experiment [4], in experiment [5], in [7] and in experiment [8]. The AC50 was 33.4 µM (active) in [2] and 36 µM (active) in experiment [6].

For `NC(=O)n1c(O)c(C(=O)c2cccs2)c2cc(Cl)ccc21`, the molecule was called inactive in experiment [1], in [3], in experiment [5], in experiment [7], in experiment [8] and in [9]. Also, the result in experiment [10], in [11] and in experiment [13] was inactive. The concentration at half-maximal activity (AC50) in [2] is 26.9 µM (active); in experiment [4], 20.4 µM (active); in experiment [6], 34.4 µM (active); in experiment [12], 17.3 µM (active).

Turning to `CC(C)C[C@H](NC(=O)[C@H](Cc1ccccc1)NC(=O)c1cnccn1)B(O)O`, the AC50 in experiment [1] is 283 nM (active) and 357 nM (active); in experiment [2], 9.74 nM (active) and 12.9 nM (active); in experiment [3], 318 nM (active) and 262 nM (active); in [4], 10.5 nM (active) and 14.1 nM (active); in experiment [5], 128 nM (active) and 150 nM (active); in experiment [6], 25.2 nM (active) and 15.7 nM (active). The AC50 in [7] was 554 nM (active) and 442 nM (active); in [8], 9.86 nM (active) and 13 nM (active); in experiment [9], 0.168 µM (active); in experiment [12], 0.0717 µM (active). The call in [10], in [11] and in experiment [13] was inactive.

For the molecule `Cc1ccc(/C=N/n2c(-c3ccccc3)csc2=S)cc1`, the call in experiment [1], in [2], in experiment [3], in experiment [4], in [5] and in experiment [6] was inactive. For the same molecule, the molecule was classed as inactive in experiment [7], in [8], in [10], in experiment [11], in experiment [12] and in [13]. In addition, the AC50 in experiment [9] was 23 µM (active).

Regarding `COC(=O)C1=C(C)NC(C)=C(C(=O)OCCN2CCN(C(c3ccccc3)c3ccccc3)CC2)C1c1cccc([N+](=O)[O-])c1` (centres undefined), the molecule was classed as inactive in [1], in experiment [2], in experiment [3], in [4], in [5] and in experiment [6]. In addition, the molecule was classed as inactive in [7], in [8], in [9], in experiment [10], in [11] and in experiment [13]. The AC50 in [12] is 23 µM (active).

With `N#C/C(=C1/SC[C@@H](c2ccc(Cl)cc2Cl)S1)n1ccnc1`, the call in experiment [1], in experiment [2], in [3], in [4], in [5] and in [6] was inactive. Further, the molecule was classed as inactive in experiment [7], in [8], in experiment [10], in experiment [11], in [12] and in experiment [13]. The AC50 in experiment [9] is 33 µM (active).

Turning to `C=C1C(CCl)(CCl)C2(Cl)C(Cl)C(Cl)C1(Cl)C2(Cl)Cl` (centres undefined), the AC50 in [1] was 50.6 µM (active) and 13.5 µM (active); in [2], 76.7 µM (active) and 35.7 µM (active); in [3], 45.6 µM (active) and 12 µM (active); in experiment [4], 86.4 µM (active) and 20.9 µM (active); in experiment [5] it was 67.2 µM (active) and 17.1 µM (active); in experiment [6], 68.4 µM (active) and 24.1 µM (active). The AC50 in experiment [7] is 45.6 µM (active) and 15.7 µM (active); in experiment [8], 86.6 µM (active) and 36.1 µM (active); in experiment [9] it was 23 µM (active). For the same molecule, the result in [10], in experiment [11], in experiment [12] and in experiment [13] was inactive.

The AC50 is the concentration at which the activity in the assay is half-maximal.
